Compounds with a hit are over-represented: about 4.5% of the library has one in this group of screens.
ALR inh: blocks human ALR sulfhydryl oxidase activity. AID 485317. P55789. actives 3.8% (n = 290,000). purified ALR, DTT oxidation, H2O2 HRP-luminol luminescence. inhibition, % (concentration not given with the values);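 active = mean replicate inhibition above about 79%, with every replicate also reaching it, limit read from the data; inconclusive = only one of the two criteria met; inactive = mean below limit and not every replicate reaching it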
Target sequence (P55789 whole entry, looked up): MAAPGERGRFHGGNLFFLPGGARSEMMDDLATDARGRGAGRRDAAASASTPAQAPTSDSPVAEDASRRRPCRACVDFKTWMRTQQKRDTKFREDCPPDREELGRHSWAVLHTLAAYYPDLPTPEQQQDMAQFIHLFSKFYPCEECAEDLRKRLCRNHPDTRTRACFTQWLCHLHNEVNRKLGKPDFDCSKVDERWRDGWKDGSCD
HDAC3 inhib: human HDAC3 inhibition. recombinant HDAC3, fluorogenic peptide/trypsin coupled, fluorescence. inhibition, % at 8.3 µM. actives 0.15% (n = 320,000); in the data active = inhibition above about 26%, passing the limit was not always enough; inconclusive = no clear call, values can overlap the other calls
Efflux pump mplx: blocks antifungal efflux pumps in multiplex yeast assay; actives 0.44% (n = 330,000); AID 485275; inhibition, % at 10 µM; S. cerevisiae Candida pump triplex, Nile Red efflux;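 active = plate passing quality check with inhibition over a set limit, or well fluorescence over plate mean plus 4 SD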;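 note: Nile Red retained in pooled yeast measured as flow cytometry median fluorescence; 0% = buffer negative control and 100% = Enniatin B positive control; higher means more Nile Red kept so more efflux inhibition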
GRK2 aptamer HTS: blocks RNA aptamer binding to human GRK2 | actives 0.59% (n = 330,000) | P25098 | AID 488847 | inhibition of aptamer binding, % at 10 µM | bead flow cytometry, FAM-aptamer displacement from GRK2;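 active = inhibition of aptamer binding above 40%, roughly 3 SD of noise, on plates passing a quality check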;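 note: median bead fluorescence of bound FAM aptamer so fluorescent compounds give negative values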
Rce1 inh: blocks yeast Ras-converting enzyme. yeast membranes, quenched prenylated peptide cleavage fluorescence. calls only. actives 0.27% (n = 290,000);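 active = fall in fluorescence gain of 50% or more versus controls, with final raw signal at or below 3038400; inconclusive = same 50% fall but final raw signal above 3038400; inactive = fall in fluorescence gain under 50%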;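 note: plate controls were neutral control wells for no effect and wells lacking membranes for full effect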
Rtt109 HAT inh: blocks Candida albicans Rtt109/Vps75 acetyltransferase activity; purified Rtt109/Vps75, ThioGlo CoA-SH fluorescence, 4 h; inhibition, % at 34.9 µM; Q5AAJ8; actives 0.16% (n = 330,000);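 active = inhibition of at least 50% in every replicate; inconclusive = best replicate reaches 50% inhibition but some replicates fall short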
Starred values were filed as active, the others as inactive; i = inactive; ? = inconclusive; · = no result shown.

SMILES | ALR inh | HDAC3 inhib | Efflux pump mplx | GRK2 aptamer HTS | Rce1 inh | Rtt109 HAT inh
Nc1c(/C=C2/C=CC(=O)C(O)=C2)c(=O)nc2sc(CC(=O)N3CCCC3)nn12 | 99* | 8 | 0 | 10 | i | 19
Cc1ccc(/C=C/C(=O)NCc2ccc(S(N)(=O)=O)cc2)o1 | · | · | · | · | i | 72*
COc1cc(O)c(CCC(=O)c2ccc(OC)c(OC)c2)c(OC)c1 | 26 | -1 | 0 | 3 | i | -3
Cc1cc(/N=C/C=C2\N(C)c3ccccc3C2(C)C)n(CCC#N)n1 | 99* | 2 | 0 | 4 | i | 7
COc1ccc(C(=O)N/N=C/c2ccc(N3CCOCC3)s2)cc1OC | 93* | 5 | 0 | 0 | · | 7
CC(=O)Nc1cc(C(=O)CSc2nnc(C3CC3)n2C2CC2)ccc1O | 1 | 0 | 0 | 4 | · | 24
Fc1ccc(CSc2nc3ccccc3[nH]2)c2ccccc12 | 2 | 16 | 0 | 2 | i | -8
CCN1C(=O)/C(=C\N(C)C)NC1=S | 98* | 4 | 0 | 4 | i | -2
CC(=O)Nc1ccc(-n2cc(-c3ccccc3)[nH]c2=S)cc1 | 99* | 6 | 0 | 0 | i | 7
C=CCn1c(NCCO)nc2sc3c(c2c1=O)CCC3 | 86* | -13 | 0 | 0 | i | -2
COc1cccc(C2c3[nH]c4ccccc4c3C[C@H]3C(=O)N(c4ccccc4C(=O)N4CCCC4C(=O)O)C(=O)N23)c1 (stereo partly drawn) | 97* | -2 | 0 | 0 | i | -4
N#C/C(=N/O)c1nc(-c2ccc(F)cc2)cs1 | 98* | 3 | 0 | 0 | i | 2
C=CCN1C(=O)/C(=C2/Sc3ccccc3N2CC)SC1=S | 5 | 0 | 0 | 1 | i | 3
O=C(CSC1=NCCN1)Nc1ccccc1[N+](=O)[O-] | 99* | -2 | 0 | 5 | i | 0
CCCCNC(=O)CCC(=O)NNc1nc2ccccc2c2nc(C)nn12 | -3 | -2 | 0 | 0 | i | 2
CCN(CC)S(=O)(=O)c1ccc(C(=O)N(c2ccc(C)cc2)C2C=CS(=O)(=O)C2)cc1 (stereo not drawn) | -9 | 6 | 0 | 6 | · | 2
CC(=O)n1cc(N(C(=O)CCl)c2ccc([N+](=O)[O-])cc2)c2ccccc21 | 40 | 3 | 0 | 0 | i | -3
Cc1[nH]n(-c2ccccc2)c(=S)c1C=Nc1cccc([N+](=O)[O-])c1 | -3 | 55* | 0 | 1 | i | 18
O=C1C(Cc2c[nH]c3ccccc23)NC(=S)N1C1CCCCC1 (stereo not drawn) | 9 | -3 | 0 | 2 | i | 4
CC(C)c1ccc(NC2CCCN(C(=O)c3ccsc3)C2)cc1 (stereo not drawn) | 98* | 0 | 0 | 0 | i | 13
CCn1c(SCc2ccc(C(=O)Nc3nccs3)cc2)nnc1-c1ccc(N)cc1 | 82* | 0 | 0 | 0 | i | 1
CC(C)c1ccc(NC2CCCN(C(=O)C3=NN(C)C(=O)CC3)C2)cc1 (stereo not drawn) | 98* | -4 | 0 | 3 | i | 7
CCOC(=O)[C@H]1[C@H]2COc3ccc(C)cc3[C@@H]2N2C(=O)CN(C)C(=O)[C@@]12C | · | · | · | · | · | 11
CC1(C)OC(=O)C(=NNc2ccc(O)cc2)C(=O)O1 | 99* | 2 | 0 | 2 | · | 8
COc1ccc(N2CCN(CCCNC(=O)C3CCCN(S(=O)(=O)c4cnc[nH]4)C3)CC2)cc1 (stereo not drawn) | 87* | 1 | 0 | 0 | i | 2
OC(CNCCN1CCNCC1)Cc1ccccc1 (stereo not drawn) | · | · | · | · | · | 7
C=Cc1ccc(CSc2cc(C)nc3nc(C)nn23)cc1 | · | 31* | 0 | 0 | i | -7
C=CCn1c(SCC(=O)c2ccc(OC)cc2)nnc1-c1cc2cccc(OC)c2o1 | -23 | -4 | 0 | 0 | i | 5
CCOC(=O)c1c(C)c[nH]c1C | 0 | 10 | 0 | 0 | i | 2
CN(C)c1ccc(/C=C(\C#N)c2ccccc2)cc1 | · | · | · | · | · | 2
